# ChEMBL document CHEMBL1857833, “Screening and optimization of specific chemical series against human African Trypanosomiasis (HAT)”
# Out of some 4,400 compounds screened, about 390 (8.9%) showed an effect of 50% or more. The sample as a whole holds a higher share of strong results than the screen did.
# Test system: Trypanosoma brucei
# Assay: DNDI: Inhibition of Human African Trypanosomiasis, SBRI 427, in vitro at 2 ug.mL-1
# Type: functional
row,SMILES,% inhibition [%]
1,COc1ccc(Oc2cc(/C(=N/O)NCc3ccccc3C)ccn2)cc1,21
2,Cc1ccc(/C(=N/O)N2CCCC2)c(OCc2ccccc2C)n1,10
3,Cc1ccc(/C(=N/O)NCC2CCCO2)c(Oc2ccc(F)c(F)c2)n1 (centres undefined),8
4,Cc1ccc2cccc(Oc3cc(/C(N)=N/O)ccn3)c2n1,7
5,CSCCN/C(=N\O)c1ccnc(Oc2ccc(F)c(Cl)c2)c1,5
6,O/N=C(\NCc1ccncc1)c1ccc(Oc2ccc3oc4ccccc4c3c2)nc1,-14
7,c1ccc2c(-c3nc(CNCCN4CCCCC4)co3)cccc2c1,14
8,O/N=C(/c1ccc(Oc2cccc3cccnc23)nc1)N1CCN(c2ccccc2)CC1,-27
9,CC(C)(C)COc1ncccc1/C(=N/O)NCc1ccccn1,12
10,O/N=C(\NCc1cccs1)c1ccc(Oc2ccc3ccccc3c2)nc1,-9
11,c1ccc2c(-c3nc(CNCc4ccncc4)co3)cccc2c1,6
12,Cc1ccc([C@@H](C)NCc2coc(-c3cccc4ccccc34)n2)cc1,79
13,Cc1nccn1/C(=N\O)c1cccnc1OCC(C)C,-13
14,COc1cc(C)ccc1Oc1nc(C)ccc1/C(=N/O)NC(C)C,29
15,Clc1ccc(-c2nc(CNC3C[C@H]4CC[C@@H]3C4)co2)c(Cl)c1 (some centres undefined),52
16,CC(C)c1cccc(Oc2cc(/C(=N/O)N3Cc4ccccc4C3)ccn2)c1,67
17,Cc1cn(Cc2coc(-c3ccc(F)cc3)n2)cn1,9
18,CCn1nccc1NCc1coc(-c2ccc(F)cc2)n1,-5
19,COc1ccccc1CN/C(=N\O)c1ccc(C)nc1Oc1cc(Cl)ccc1Cl,100
20,CCOc1ccccc1-c1nc(CNC23C[C@H]4C[C@@H](C2)C[C@@H](C3)C4)co1,9

row,SMILES,% inhibition [%]
1,CCc1ccc(Oc2ncccc2/C(=N/O)NCCN(C)C)cc1,5
2,O/N=C(\NCc1ccccc1F)c1cccnc1OCc1cccc(F)c1,29
3,CC(C)c1ccc(N/C(=N\O)c2ccnc(Oc3ccc(F)c(F)c3)c2)cc1,22
4,Fc1cccc(-c2nc(CNC3C[C@H]4CC[C@@H]3C4)co2)c1 (some centres undefined),-5
5,CC1CC(N/C(=N\O)c2ccc(Oc3c(F)c(F)cc(F)c3F)nc2)CC(C)(C)C1 (centres undefined),22
6,COCC(C)N/C(=N\O)c1cccnc1OCc1ccccc1F (centres undefined),-13
7,COc1ccccc1CN/C(=N\O)c1ccc(C)nc1Oc1ccc(C)cc1OC,11
8,CCOc1ccccc1-c1nc(CN(CC)c2cccc3ccccc23)co1,4
9,Cc1cc(N2CCN(Cc3coc(-c4ccccc4Cl)n3)CC2)c2ccccc2n1,7
10,COc1ccc(Oc2nc(C)ccc2/C(=N/O)NCCN(C)C)cc1,0
11,CC1CC(N/C(=N\O)c2cccnc2Oc2ccc(-n3cncn3)cc2)CC(C)(C)C1 (centres undefined),41
12,CCOc1ccc(Oc2nc(C)ccc2/C(=N/O)N2CC(C)CC(C)C2)cc1 (centres undefined),8
13,Cc1ccc(Oc2nc(C)ccc2/C(=N/O)Nc2ccccc2)c(C)c1,-4
14,CCOc1cccc(-c2nc(CN3CCCN(C)CC3)co2)c1,2
15,CSc1ccc(Oc2nc(C)ccc2/C(=N/O)N(C)c2ccccc2)cc1C,5
16,Brc1ccc(-c2nc(CNCCc3ccccn3)co2)cc1,-9
17,Cc1ccc(/C(=N/O)NCC2CCCCC2)c(Oc2cc(Cl)ccc2Cl)n1,51
18,CSc1ccc(Oc2nc(C)ccc2/C(=N/O)N2CCCc3ccccc32)cc1C,10
19,c1ccc(N2CCN(Cc3coc(-c4ccco4)n3)CC2)nc1,4
20,Cc1ccc(Oc2ncccc2/C(=N/O)NC2CCC(C)CC2)c2c1CCC2 (centres undefined),100

row,SMILES,% inhibition [%]
1,Oc1ccc(-c2nc(CN3CCCCCC3)co2)cc1,9
2,Cc1ccccc1-c1nc(CN(C)C2CCN(Cc3ccccc3)C2)co1 (centres undefined),8
3,CC1(C)[C@H]2CC[C@@H](CNCc3coc(-c4ccc(F)cc4)n3)[C@@H]1C2,99
4,O/N=C(\NCC1CCCCC1)c1ccc(Oc2ccc(F)cc2)nc1,28
5,CC1CC(NCc2coc(-c3ccc(C(F)(F)F)cc3)n2)CC(C)(C)C1 (centres undefined),98
6,CCOc1ccccc1CN/C(=N\O)c1ccc(C)nc1Oc1cc(Cl)ccc1Cl,26
7,O/N=C(\NCc1ccccc1)c1cccnc1Oc1cc(Cl)ccc1Cl,100
8,Clc1ccc(-c2nc(CNCCCn3ccnc3)co2)c(Cl)c1,86
9,Cc1ccc(/C(=N/O)NCc2ccccc2)c(Oc2ccc(F)c(F)c2)n1,23
10,COc1ccc(Oc2cc(/C(=N/O)NC3CCCCC3)ccn2)cc1,100
11,Cc1ccc(/C(=N/O)N2CCC=N2)c(Oc2cccc(F)c2)n1,21
12,COc1ccc(CN/C(=N\O)c2ccc(Oc3cccc(F)c3)nc2)cc1,-3
13,O/N=C(\Nc1ccccc1)c1cccnc1Oc1ccc2ccccc2c1,14
14,CC1CCC(N/C(=N\O)c2ccnc(Oc3ccc(F)c(Cl)c3)c2)CC1 (centres undefined),42
15,O/N=C(/c1cccnc1Oc1ccc2ccccc2c1)N1CCC2CCCCC2C1 (centres undefined),100
16,Cc1ccc(Oc2nc(C)ccc2/C(=N/O)N2CCN(c3ccccc3)CC2)c(C)c1,15
17,CC(C)(C)COc1ncccc1/C(=N/O)NCCN1CCOCC1,6
18,O/N=C(\NCc1ccccc1)c1cccnc1Oc1ccc(-n2cncn2)cc1,21
19,O/N=C(\Nc1ccccc1)c1ccc(Oc2cccc3c2CCCC3)nc1,22
